From PubChem BioAssay (NCI)
Compounds without any hit were thinned out: in the full panel of roughly 83,000, 20% have a hit.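 Cells were grown in 96-well plates and exposed to the test compound at a single concentration for 48 hours; results are reported as percent growth, with values below 10 considered active.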 Values without a mark were called inactive. Activity calls are given as the source filed them.

How the values were obtained:
Assay in all cases: NCI-60 one-dose screen, 48 h (100 = growth as untreated, 0 = no growth, -100 = all killed)
Conditions in all cases: 10 µM
RPMI-8226 leukemia = test system: RPMI-8226 leukemia
OVCAR-8 ovarian = test system: OVCAR-8 ovarian
OVCAR-5 ovarian = test system: OVCAR-5 ovarian
OVCAR-4 ovarian = test system: OVCAR-4 ovarian
SK-OV-3 ovarian = test system: SK-OV-3 ovarian
OVCAR-3 ovarian = test system: OVCAR-3 ovarian
HS 578T breast = test system: HS 578T breast
NCI/ADR-RES ovarian = test system: NCI/ADR-RES ovarian
T-47D breast = test system: T-47D breast
BT-549 breast = test system: BT-549 breast
MDA-MB-435 melanoma = test system: MDA-MB-435 melanoma
SW-620 colon = test system: SW-620 colon
MCF7 breast = test system: MCF7 breast
HCT-116 colon = test system: HCT-116 colon
HCC-2998 colon = test system: HCC-2998 colon
KM12 colon = test system: KM12 colon
IGROV1 ovarian = test system: IGROV1 ovarian

| SMILES | growth (RPMI-8226 leukemia) | growth (OVCAR-8 ovarian) | growth (OVCAR-5 ovarian) | growth (OVCAR-4 ovarian) | growth (SK-OV-3 ovarian) | growth (OVCAR-3 ovarian) | growth (HS 578T breast) | growth (NCI/ADR-RES ovarian) | growth (T-47D breast) | growth (BT-549 breast) | growth (MDA-MB-435 melanoma) | growth (SW-620 colon) | growth (MCF7 breast) | growth (HCT-116 colon) | growth (HCC-2998 colon) | growth (KM12 colon) | growth (IGROV1 ovarian) |
| --- | --- | --- | --- | --- | --- | --- | --- | --- | --- | --- | --- | --- | --- | --- | --- | --- | --- |
| Cc1cc(Br)nnc1Br | 122% | 115% | 105% | 113% | 101% | 112% | 110% | 120% | 90.1% | 96.8% | 114% | 109% | 103% | 106% | 108% | 96.6% | – |
| NC(N)=N/N=C(\N=Nc1ccccc1)c1ccc(Cl)cc1 | – | 26.2% | 24.9% | 51.8% | 55.5% | 12.6% | 65.2% | 8.53% (active) | 20.4% | 67.2% | 5.69% (active) | 12.7% | 23.8% | 15% | 11% | 20.8% | 46.3% |
| COc1ccccc1N1CCCSC1=Nc1ccccc1 | 43.6% | 104% | 93.9% | – | 113% | 94.1% | 117% | 103% | 107% | – | 103% | 103% | 98.6% | 79.2% | 108% | 91.7% | – |
| COc1cc2nc(SCC(=O)Nc3cc(OC)c(OC)c(OC)c3)n(Cc3ccccc3)c(=O)c2cc1OC | – | -4.94% (active) | 93.7% | 48.1% | 47.4% | 69.7% | 24.9% | – | 73.5% | 14% | 76.2% | 91% | 82.6% | 52.1% | 77.2% | 77.8% | 75.5% |
| Cc1nn(-c2ccccc2)c2nc(Cl)c(C=O)c(-c3ccccc3)c12 | – | 99.9% | 99.8% | 102% | 116% | 106% | 112% | 82.8% | 83.5% | 86% | – | 72.1% | 90.6% | 4.57% (active) | 77.5% | 78.3% | – |
| CC1(C)N=C(N)N=C(N)N1c1cccc(C#N)c1 | – | 33.8% | 51% | 97.3% | 82.9% | 60.7% | 88.2% | 75% | 99.7% | 81.6% | 36.2% | 29.9% | 52% | 17.1% | 58.4% | 47.7% | 42.6% |
| COC1=CC(=O)OC(c2ccc(OC)cc2)C1 (stereo not given) | 111% | 105% | 106% | 106% | 117% | 103% | 111% | 102% | 101% | 105% | 114% | 102% | 99.8% | 108% | – | 102% | – |
| O=c1c(Br)ccc(Br)cc1Br | -51.2% (active) | – | 4.49% (active) | -92.8% (active) | 112% | -94.8% (active) | 43.4% | -15.3% (active) | -44.1% (active) | 98.4% | -40.1% (active) | -46.5% (active) | -22.6% (active) | -88.1% (active) | – | -47% (active) | – |
| COc1ccc2c(c1)C(CC(=O)NN)CCC2 (stereo not given) | 113% | 99.1% | 100% | 110% | 115% | 112% | 102% | 108% | 105% | 103% | 103% | 106% | 95.6% | 104% | – | 105% | – |
| CCN1C(=O)CC(SC2CC(=O)N(CC)C2=O)C1=O (stereo not given) | – | 109% | – | 102% | 103% | 107% | 101% | 98.7% | 102% | 101% | 104% | 108% | 103% | 104% | 97.6% | 104% | 107% |
